SMILES strings stand for the structures. The source made the active and inactive calls. The calls were made as follows: active = hit-call score of the fitted dose curve at least 0.9, where 1 is the maximum; inactive = score below 0.9.

The nature of the assay: BSK_IMphg_SRB: Viability Assessment in the BioMAP Diversity Plus: IMphg Assay (AID 2284292).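 Also: measured one day after compound addition.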 The following applies: primary human endothelial cells with macrophages. As for the experimental part:
BSK_IMphg is a cell-based, multiplexed-readout assay that uses venular endothelial cells and macrophages, a human vascular primary cell, with measurements taken at 24 hours after chemical dosing in a microplate: 96-well plate.BSK_IMphg_SRB is an assay component measured in the BSK_IMphg assay. It measures […] related to cell death using Sulforhodamine staining technology.Data from the assay component BSK_IMphg_SRB was analyzed at the endpoint, BSK_IMphg_SRB, in the positive analysis fitting direction relative to DMSO as the negative control and baseline of activity. Using a type of viability reporter, gain or loss-of-signal activity can be used to understand protein changes. To generalize the intended target to other relatable targets, this assay endpoint is annotated to the 'cell morphology' intended target family, where the subfamily is 'cell conformation'.
The levels of cell surface (or secreted, indicated by the prefix "s") biomarker endpoints were measured by ELISA. Overt cytotoxicity to cells in confluent adherent cultures (all systems other than the BT system) was assessed by measuring total protein levels using sulforhodamine B (SRB) staining in parallel cultures at the time of biomarker measurements, indicated as SRB endpoints. For proliferation assays for adherent cell types, individual cell types are cultured at sub-confluence and relative cell numbers quantified by SRB staining at time points optimized for each system (48 h: 3C and CASM3C systems; 72 h: BT and HDF3CGF systems; 96 h: SAg system). SRB was performed by staining cells with 0.1% SRB after fixation with 10% TCA and reading wells at 560 nm.Viability and proliferation of PBMC (T cells) was quantified by Alamar Blue reduction for the SAg and BT systems. For PBMC viability (referred to as PBMC Cytotoxicity within the assay endpoint names), cells were plated (75,000/well in a 96-well plate) and then chemical samples added for 1 h before addition of activators, SEB and TSST-1 (20 ng/mL final concentration each). Cells were incubated for 90 h. Then, Alamar Blue (20 uL/well) (Invitrogen, Cat DAL1100) was added for 6 h, and the plates were read with a fluorescence microplate reader at 546/580 nm (excitation/emission). For PBMC proliferation, cells were plated and activated as above but incubated for only 16 h prior to addition of Alamar Blue. Plates were read after 6 h.
For `OC(O)(C(F)C(O)(O)C(F)(F)F)C(F)(F)F`, the result was inactive. Take `FC(F)(F)C(F)(F)C(F)(F)C(F)(F)C(F)(F)C(F)(F)I`: the outcome was inactive. `FC(F)C(F)(F)COCC1CO1` (stereo not given): the result was inactive. For the compound `C[Si](C)(C)C(F)(F)C(F)(F)C(F)(F)F`, the outcome was inactive.

With `O=C(Cl)C(F)(F)C(F)(F)C(F)(F)C(=O)Cl`, the outcome was inactive.

As for `FC(F)(F)COC(OCC(F)(F)F)OCC(F)(F)F`, the result was inactive. On to `OCCC(F)(F)C(F)(F)C(F)(F)C(F)(F)F`, for which the result was inactive.

Turning to `O=S(=O)(O)CCC(F)(F)C(F)(F)C(F)(F)C(F)(F)C(F)(F)C(F)(F)F`, the outcome was inactive. With `FC(F)=C(F)C(F)(F)C(F)(F)C(F)(F)C(F)(F)C(F)(F)C(F)(F)F`, the result was inactive.

As for `NCC(F)(F)C(F)(F)C(F)(F)C(F)(F)F`, the result was inactive.

These data come from PubChem BioAssay (EPA / NIEHS).
